# Records with an inconclusive call do not appear. The source made the active and inactive calls. Calls come from the whole dose curve; as a rule, active = well fitted curve in the direction sought with a large enough effect; inconclusive = small, poorly fitted or top-dose-only effect, or another doubt; inactive = no such curve, though single readings can be large or run the other way.
# Target: 4-diphosphocytidyl-2-C-methyl-D-erythritol kinase, chloroplastic (Arabidopsis thaliana) (UniProt O81014)
# Sequence (O81014 whole entry, looked up): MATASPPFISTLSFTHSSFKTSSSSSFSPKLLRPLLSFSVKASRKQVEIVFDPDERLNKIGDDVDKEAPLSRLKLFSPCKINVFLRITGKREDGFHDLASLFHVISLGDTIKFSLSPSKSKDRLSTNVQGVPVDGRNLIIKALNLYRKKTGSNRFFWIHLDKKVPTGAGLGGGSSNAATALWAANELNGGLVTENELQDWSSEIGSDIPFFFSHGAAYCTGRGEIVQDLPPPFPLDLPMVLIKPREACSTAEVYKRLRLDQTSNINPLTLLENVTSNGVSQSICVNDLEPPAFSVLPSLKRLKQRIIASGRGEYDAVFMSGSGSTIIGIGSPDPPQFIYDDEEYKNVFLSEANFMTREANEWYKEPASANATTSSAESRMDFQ
# Assay: Confirmatory Assay for Inhibitors of Human Galactokinase (GALK): CDP-Me assay counterscreen
# Conditions: ATP depletion, Kinase-Glo luminescence
# Excerpt: NIH Molecular Libraries Probe Production Centers Network [MLPCN] NIH Chemical Genomics Center [NCGC] MLPCN Grant: R03 MH085689-01 Assay Submitter (PI): Kent Lai (University of Utah School of Medicine, 50 N Mario Capecchi Drive, Salt Lake City, UT 84132) NCGC Assay Overview The GHMP kinase family is a unique class of important enzymes that plays an essential role in many metabolic processes. It contains more than 170 protein members among which are the galactokinase (GALK) and the CMK enzymes. GALK plays a crucial role in galactose processing and is a potential therapeutic target for Classic Galactosemia (OMIM: 230400). CMK is involved for the non-mevalonate synthesis of isoprenoids precursors and natural products like sterols or ubiquinones which are important to many biological functions. […]
# NCGC Assay Protocol Summary: Three uL/well of substrate solution (15 uM ATP, 30 uM CDP-ME, 20 mM HEPES pH8.0, 5 mM MgCl2, 40 mM KCl, 1 mM DTT, 0.01% BSA final concentration) was dispensed into 1536-well, assay plates (Greiner, solid white medium-binding plates) with Aurora Discovery BioRAPTR Flying Reagent Dispenser (FRD; Beckton-Dickenson). […] After 1 min, luminescence was detected with the ViewLux plate reader (Perkin Elmer, Waltham, MA) using a 1 sec exposure time and 2x binning settings.
smiles,measurement,value
Cc1cc2c(C(C)C)c(O)c(O)c(C=O)c2c(O)c1-c1c(C)cc2c(C(C)C)c(O)c(O)c(C=O)c2c1O,Potency,47.3 µM (active)
